From PubChem BioAssay (NCATS)
Records with an inconclusive call do not appear. The source holds several records for some structures; these can differ, active in one and inactive in another. Activity calls are given as the source filed them. Calls follow the shape of the dose curve; as a rule, active = well fitted cell-killing curve with a large enough effect; inconclusive = small, poorly fitted or top-dose-only effect; inactive = flat fitted curve, though single readings scatter.

assay: Cellular viability qHTS for adrenocortical cancer (ACC) cell line NCI-H295R (AID 1963990); conditions: CellTiter-Glo ATP luminescence, 48 h; series mostly up to 46.1 µM; activity change, negative = viability loss: at the top concentration; also: nearly all actives have a fitted effect of over 60% in size
Source text: PI: Naris Nilubol, MD Surgical Oncology Program, National Cancer Institute (NCI) National Institute of Health (NIH), Bethesda, Maryland Adrenocortical cancer (ACC) is a rare malignancy with poor survival outcomes and few treatment options. Currently, mitotane is the only FDA-approved therapy for ACC. Although adjuvant radiation therapy is rarely utilized, it has the potential to improve survival in select cases. Through a quantitative high-throughput drug screen (qHTS), we identified auranofin (AF), a thioredoxin reductase (TXNRD) inhibitor, as a promising candidate drug. This study aims to evaluate whether AF can enhance the efficacy of radiation therapy in the treatment of ACC. Two human ACC cell lines, SW-13 and NCI-H295R, were screened using the National Center for Advancing Translational Sciences (NCATS) Pharmaceutical Collection (NPC) and the Mechanism Interrogation PlatE (MIPE) library (~4,991 compounds). CellTiter-Glo (Cat # G7570, Promega, Madison, WI) was utilized to measure cell viability. Described herein are the results of the corresponding viability assay.
PROTOCOL TABLE (as described by Inglese J, Shamu CE and Guy RK. 2007) SEQUENCE No. (e.g., 1, 2, 3, etc.); […] (e.g., Cells, Incubation, Reagent, etc.); VALUE; DESCRIPTION. 1; Cells; 5 uL; white, solid-bottom, 1536-well tissue-culture treated plates. 2; Time; overnight culture at 37C with 5% CO2. 3; Compounds and control; 23 nL; Kalypsis pin tool (Wako USA) equipped with a 1536-well pin head to transfer to the assay plates. 4; Time; 48 hours; 37C with 5% CO2. 5; Reagent; 4 uL; CellTiter-Glo luminescent substrate mix. 6; Time; 20 min at room temperature. 7; Detection; Luminescence; ViewLux plate reader NOTES (numbers refer to Sequence numbers above) 1. NCI-H295R cells were harvested from a T175 flask and resuspended in ITS-supplemented DMEM serum-free medium at a concentration of 300 000 cells/mL. Then 5 uL of resuspended cells were dispensed into each well of white, solid-bottom, 1536-well tissue-culture-treated plates using a multidrop combi dispenser. The plates were covered with stainless steel gasket lids. 2-3. The plates were cultured overnight at 37C with 5% CO2. Twenty-three nL of compounds (eight selected concentrations from the NPC / MIPE) or positive control (10 mM stock of bortezomib) in DMSO was transferred to each well of the assay plate using a pin tool (Kalypsys, San Diego, CA, USA). The final concentration of the compounds in the 5 uL assay volume ranged from 0.5 nM to 46 uM. 4-6. After 48 hours of incubation at 37C and 5% CO2, 4 uL of CellTilter-Glo luminescent substrate mix (Promega, Madison, WI, USA) was added to each well. Then the plates were incubated for 20 minutes at room temperature. 7. After incubation, luminescence was measured using a ViewLux plate reader (PerkinElmer, Waltham, MA, USA) with a clear filter was used to measure the number of metabolically competent cells. To determine compound activity in the qHTS assay, the titration-response data for each sample was plotted and modeled by a four-parameter logistic fit yielding IC50 and efficacy (maximal response) values. Raw plate reads for each titration point were normalized relative to positive control ([…], 100% inhibition) and DMSO-only wells (basal, 0%). REFERENCES: Inglese J, Shamu CE and Guy RK, Reporting data from high throughput screening of small molecule libraries, Nature Chemical Biology, 2007, 3(8): 438-441. doi.org/10.1038/nchembio0807-438.

Row | SMILES | activity change, negative = viability loss | Potency
1 | Cc1ccccc1-n1c(Cn2cnc3c(N)ncnc32)nc2cccc(C)c2c1=O | 3.3% (inactive) | 
2 | CCN(CC)C(C)C(=O)c1ccccc1 (stereo not given) | -2.33% (inactive) | 
3 | O=c1[nH]c2ccccc2n1CCCN1CCC(n2c(=O)[nH]c3cc(Cl)ccc32)CC1 |  | 16.4 µM (active) and inactive
4 | CN1CCC(O)(c2ccc(F)cc2)C(C(=O)c2ccc(F)cc2)C1 (stereo not given) | 0.871% (inactive) | 
5 | C[C@H](N)C(=O)c1ccccc1 | -1.53% [at 92.7 µM] (inactive) | 
6 | CCCCCCCCCC(=O)O[C@H]1CC[C@H]2[C@@H]3CCC4=CC(=O)CC[C@@H]4[C@H]3CC[C@]12C | -14.5% (inactive) | 
7 | CC(C)(O)C(=O)Nc1ccc([N+](=O)[O-])c(C(F)(F)F)c1 | -1.75% (inactive) | 
8 | C=CCN1CC[C@]23CCCC[C@H]2[C@H]1Cc1ccc(O)cc13 | -23.9% (inactive) | 
9 | COc1cc(N)c(Cl)cc1C(=O)NC1CN2CCC1CC2 (stereo not given) | -7.34% (inactive) | 
10 | CN1C(=S)CN=C(c2ccccc2)c2cc(Cl)ccc21 | -25% (inactive) | 
11 | C[C@@H](C1CC[C@@]2(O)C3=CC(=O)[C@@H]4C[C@@H](O)[C@@H](O)C[C@]4(C)[C@H]3CC[C@]12C)[C@H](O)CCC(C)(C)O (stereo not given in full) | -3.42% (inactive) | 
12 | CN[C@@H](C)[C@H](O)c1ccccc1 | -2.39% (inactive) | 
13 | COP(=S)(OC)Oc1ccc(S(=O)(=O)N(C)C)cc1 | -2.6% (inactive) | 
14 | Cc1[nH]ncc1-c1cc2nc([C@@H]3CC4CCN3CC4)[nH]c(=O)c2s1 |  | 28.2 µM (active)
15 | OC(c1ccccc1)(c1ccccc1)C1CCNCC1 | -0.339% (inactive) | 
16 | Cn1c(/C=C/CO)c(CO)c2c1C(=O)C=C(N1CC1)C2=O | 7.33% (inactive) | 
17 | CC(C)NC(C)C | 7.21% (inactive) | 
18 | [N-]=[N+]=CC(=O)OC[C@H](N)C(=O)O | -7.96% (inactive) | 
19 | CN(C)CCc1ccc(O)cc1 | -7.48% (inactive) | 
20 | CC1=C2[C@H]3OC(=O)[C@@H](C)[C@@H]3CC[C@@]2(C)C=CC1=O | -3.22% (inactive) | 

Row | SMILES | activity change, negative = viability loss | Potency
21 | CC(O)CN1CCN(CC(=O)[O-])CCN(CC(=O)[O-])CCN(CC(=O)[O-])CC1.[Gd+3] (stereo not given) | 2.64% (inactive) | 
22 | C=CC(=O)NCNC(=O)C=C | 2.78% [at 92.7 µM] (inactive) | 
23 | COC(=O)[C@@H](N)CCCN=C(N)N[N+](=O)[O-] | -1.3% (inactive) | 
24 | CO/C1=C/C(C)=C\[C@@H](C)[C@@H](O)[C@@H](C)C/C(C)=C\C=C/[C@H](OC)[C@@H]([C@@H](C)[C@@H](O)[C@H](C)[C@@]2(O)C[C@@H](O)[C@H](C)[C@@H](C(C)C)O2)OC1=O |  | 0.0435 µM (active)
25 | CC[n+]1c(-c2ccccc2)c2cc(N)ccc2c2ccc(N)cc21 |  | 14.6 µM (active)
26 | CC(C)(N)Cc1ccc(Cl)cc1 | -14.1% (inactive) | 
27 | CCCN1CCC[C@@H]2Cc3nc(N)ncc3C[C@H]21 | -27.1% (inactive) | 
28 | O=C1C(I)=CC(=C(c2cc(I)c(O)c(I)c2)c2ccccc2C(=O)O)C=C1I |  | 20.6 µM (active)
29 | NCC1(CC(=O)O)CCCCC1 |  | inactive
30 | CN(C)C(=O)Oc1cc(OC(=O)N(C)C)cc(C(O)CNC(C)(C)C)c1 (stereo not given) | -5.86% (inactive) | 
31 | COP(=S)(OC)Oc1ccc(S(N)(=O)=O)cc1 | -0.342% (inactive) | 
32 | CCOC(=O)c1cncn1C(C)c1ccccc1 (stereo not given) | -18.2% (inactive) | 
33 | O=C(O)CNC(=O)C1C(=O)N(C2CCCCC2)C(=O)N(C2CCCCC2)C1=O | -3.52% (inactive) | 
34 | CC[N+](CC)(CC)CC | -21.8% (inactive) | 
35 | CN[C@@H]1C[C@H]2O[C@@](C)([C@@H]1OC)n1c3ccccc3c3c4c(c5c6ccccc6n2c5c31)C(=O)NC4 |  | 0.282 µM (active)
36 | C[C@]12CC[C@H]3[C@@H](CCC4=CC(=O)CC[C@@]43C)[C@H]1CC[C@H]2OC(=O)CCC1CCCC1 | -15.7% (inactive) | 
37 | C[C@H]1CCC/C=C/C2C[C@H](O)C[C@H]2[C@H](O)/C=C/C(=O)O1 (stereo not given in full) |  | 0.224 µM (active)
38 | O=C(NCCCNc1nc(Nc2ccc(N3CCOCC3)cc2)ncc1C1CC1)C1CCC1 | -27.8% (inactive) | 
39 | CN1CCC(N(Cc2ccccc2)c2ccccc2)CC1 | -25.6% (inactive) | 
40 | Cc1c(N)nc([C@H](CC(N)=O)NC[C@@H](N)C(N)=O)nc1C(=O)N[C@H](C(=O)N[C@@H](C)[C@H](O)[C@@H](C)C(=O)N[C@@H](C(=O)NCCc1nc(-c2nc(C(=O)NCCC[S+](C)C)cs2)cs1)[C@@H](C)O)C(O[C@H]1O[C@H](CO)[C@H](O)[C@@H](O)[C@H]1O[C@H]1O[C@H](CO)[C@@H](O)[C@H](OC(N)=O)[C@@H]1O)c1cnc[nH]1 (stereo not given in full) | -13.2% [at 20 µM] (inactive) | 
